Source: PubChem BioAssay (EPA / NIEHS)
Where “and” joins values, the source holds several entries; their conditions need not be identical. Equal entries are not always repeated. Calls of active or inactive are those of the source. Rule for the calls: active = hit-call score of the fitted dose curve at least 0.9, where 1 is the maximum; inactive = score below 0.9.

What follows are molecules tested on Vascular cell adhesion molecule 1 (VCAM1), VCAM1 (gene 7412) (assay: BSK_hDFCGF_VCAM1: BioMAP Diversity Plus: hDFCGF Assay for Vascular cell adhesion molecule 1 (VCAM1) Biomarker Activity (AID 2283065)). Conditions: primary human foreskin fibroblasts; actives raise or lower the signal.
Method: BSK_hDFCGF is a cell-based, multiplexed-readout assay that uses foreskin fibroblast, a human skin primary cell, with measurements taken at 24 hours after chemical dosing in a 96-well plate.BSK_hDFCGF_VCAM1 is an assay component measured in the BSK_hDFCGF assay. It measures VCAM-1 antibody related to regulation of gene expression using ELISA technology.Data from the assay component BSK_hDFCGF_VCAM1 was analyzed into 1 assay endpoint. This assay endpoint, BSK_hDFCGF_VCAM1, was analyzed with bidirectional fitting relative to DMSO as the negative control and baseline of activity. Using a type of binding reporter, gain or loss-of-signal activity can be used to understand changes in the signaling as they relate to the gene VCAM1. Furthermore, this assay endpoint can be referred to as a primary readout, because this assay has produced multiple assay endpoints where this one serves a signaling function. To generalize the intended target to other relatable targets, this assay endpoint is annotated to the cell adhesion molecules intended target family, where the subfamily is Immunoglobulin CAM.
The levels of cell surface (or secreted, indicated by the prefix "s") biomarker endpoints were measured by ELISA. Overt cytotoxicity to cells in confluent adherent cultures (all systems other than the BT system) was assessed by measuring total protein levels using sulforhodamine B (SRB) staining in parallel cultures at the time of biomarker measurements, indicated as SRB endpoints. For proliferation assays for adherent cell types, individual cell types are cultured at sub-confluence and relative cell numbers quantified by SRB staining at time points optimized for each system (48 h: 3C and CASM3C systems; 72 h: BT and HDF3CGF systems; 96 h: SAg system). SRB was performed by staining cells with 0.1% SRB after fixation with 10% TCA and reading wells at 560 nm.Viability and proliferation of PBMC (T cells) was quantified by Alamar Blue reduction for the SAg and BT systems. For PBMC viability (referred to as PBMC Cytotoxicity within the assay endpoint names), cells were plated (75,000/well in a 96-well plate) and then chemical samples added for 1 h before addition of activators, SEB and TSST-1 (20 ng/mL final concentration each). Cells were incubated for 90 h. Then, Alamar Blue (20 uL/well) (Invitrogen, Cat DAL1100) was added for 6 h, and the plates were read with a fluorescence microplate reader at 546/580 nm (excitation/emission). For PBMC proliferation, cells were plated and activated as above but incubated for only 16 h prior to addition of Alamar Blue. Plates were read after 6 h.
For `COC(C)(C)CCC[C@H](C)C/C=C/C(C)=C/C(=O)OC(C)C`, the AC50 was 25 µM (active).
`C=CC(=O)OCC(CC)CCCC` (stereo not drawn) was tested, and the AC50 was 16 µM (active).
In the case of `CNC(=O)Oc1cc(C)c(SC)c(C)c1`, the outcome is reported as “inactive”.
With `COCC(=O)N(c1c(C)cccc1C)N1CCOC1=O` the outcome was “inactive”.
With `CC(C)(c1cc(Cl)c(O)c(Cl)c1)c1cc(Cl)c(O)c(Cl)c1` the AC50 was 10.5 µM (active).
For `CCC(C)c1cc([N+](=O)[O-])cc([N+](=O)[O-])c1OC(=O)C=C(C)C` (stereo not drawn), the AC50 was 5.91 µM (active).
`Cc1ccc(OP(=O)(Oc2ccc(C)cc2)Oc2ccc(C)cc2)cc1` (tested in a mixture with another compound) was tested, and the outcome was “inactive”.
For `CC1(C)[C@H](C(=O)O[C@H](C#N)c2cccc(Oc3ccccc3)c2)[C@@H]1C=C(Br)Br`, the outcome was “inactive”.
`CC(C)(C)C(O)C(Oc1ccc(-c2ccccc2)cc1)n1cncn1` (stereo not drawn) was tested, and the outcome was “inactive”.
In the case of `CC(C)CCCCCCCOP(=O)(Oc1ccccc1)Oc1ccccc1`, the AC50 is reported as 5.85 µM (active).
For `O=c1[nH]c(Cl)c(Cl)cc1Cl`, the outcome was “inactive”.
In the case of `O=C(O)CCCc1ccc(N(CCCl)CCCl)cc1`, the outcome is reported as “inactive”.
In the case of `O=c1c2ccccc2c(=O)c2c1cc(Cl)c1[nH]c3c([nH]c12)c(Cl)cc1c(=O)c2ccccc2c(=O)c13`, the AC50 is reported as 14.4 µM (active).
`Nc1ccc(-c2ccc(N)c(N)c2)cc1N` was tested, and the AC50 was 11.7 µM (active).
With `O=[N+]([O-])O` the outcome was “inactive”.
With `[Cd+2].[Cl-].[Cl-]` the AC50 was 1.9 µM (active) and 2.23 µM (active).
With `CCc1cc(C)cc(CC)c1-c1c(OC(=O)C(C)(C)C)n2n(c1=O)CCOCC2` the outcome was “inactive”.
For `O=[N+]([O-])C=Cc1ccccc1`, the AC50 was 1.41 µM (active).
In the case of `C=CCN(CC=C)C(=O)C(Cl)Cl`, the outcome is reported as “inactive”.
In the case of `CCCOC(=O)c1ccccc1C(=O)OCCC`, the outcome is reported as “inactive”.
In the case of `CC(C)(C)C(=O)CCl`, the AC50 is reported as 12.2 µM (active).
With `O=P1(NCCCl)OCCCN1CCCl` (stereo not drawn) the outcome was “inactive”.
With `CCCC[N+](CCCC)(CCCC)CCCC` the outcome was “inactive”.
For `COc1ccc(CO)cc1`, the outcome was “inactive”.
For `O=C1C(Cl)=C(Cl)C(=O)C(Cl)=C1Cl`, the AC50 was 11.1 µM (active).
With `N#CCCCCC#N` the outcome was “inactive”.
`CC(C)COP(=O)(OCC(C)C)OCC(C)C` was tested, and the outcome was “inactive”.
`O=[N+]([O-])c1ccc(Cl)cc1` was tested, and the outcome was “inactive”.
`CCCCCCCCCCCC#N` was tested, and the AC50 was 20.6 µM (active).
`Oc1cc(Cl)ccc1Cl` was tested, and the outcome was “inactive”.
For `CC(C)CCCCCCCOC(=O)c1ccccc1C(=O)OCCCCCCCC(C)C`, the outcome was “inactive”.
In the case of `c1ccc(Nc2ccc3ccccc3c2)cc1`, the AC50 is reported as 30.1 µM (active).
For `O=C1C=CC(=O)C=C1`, the AC50 was 19 µM (active) and 12.8 µM (active).
With `CC(=O)/C=C/c1ccccc1` the outcome was “inactive”.
With `Oc1ccc(C2(c3ccc(O)cc3)c3ccccc3-c3ccccc32)cc1` the AC50 was 1.61 µM (active) and 1.41 µM (active).
In the case of `O=C(CCl)c1ccccc1`, the AC50 is reported as 2.56 µM (active).
For `O=S(=O)(c1ccccc1)c1ccccc1`, the outcome was “inactive”.
`Clc1ccc(-c2ccccc2)cc1` was tested, and the outcome was “inactive”.
